# Laboratory results reported in ChEMBL document CHEMBL1961873, “Compounds: GSK PKIS; Assays: Nanosyn kinase panel” (2012).
# Biological target: Fibroblast growth factor receptor 3 (Homo sapiens) (UniProt P22607)
# Conditions: at 0.1 µM
# 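Further: each value is a mean percent inhibition of FGFR3.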
# Sequence of Fibroblast growth factor receptor 3 (Homo sapiens) (P22607 23-806 limits assumed): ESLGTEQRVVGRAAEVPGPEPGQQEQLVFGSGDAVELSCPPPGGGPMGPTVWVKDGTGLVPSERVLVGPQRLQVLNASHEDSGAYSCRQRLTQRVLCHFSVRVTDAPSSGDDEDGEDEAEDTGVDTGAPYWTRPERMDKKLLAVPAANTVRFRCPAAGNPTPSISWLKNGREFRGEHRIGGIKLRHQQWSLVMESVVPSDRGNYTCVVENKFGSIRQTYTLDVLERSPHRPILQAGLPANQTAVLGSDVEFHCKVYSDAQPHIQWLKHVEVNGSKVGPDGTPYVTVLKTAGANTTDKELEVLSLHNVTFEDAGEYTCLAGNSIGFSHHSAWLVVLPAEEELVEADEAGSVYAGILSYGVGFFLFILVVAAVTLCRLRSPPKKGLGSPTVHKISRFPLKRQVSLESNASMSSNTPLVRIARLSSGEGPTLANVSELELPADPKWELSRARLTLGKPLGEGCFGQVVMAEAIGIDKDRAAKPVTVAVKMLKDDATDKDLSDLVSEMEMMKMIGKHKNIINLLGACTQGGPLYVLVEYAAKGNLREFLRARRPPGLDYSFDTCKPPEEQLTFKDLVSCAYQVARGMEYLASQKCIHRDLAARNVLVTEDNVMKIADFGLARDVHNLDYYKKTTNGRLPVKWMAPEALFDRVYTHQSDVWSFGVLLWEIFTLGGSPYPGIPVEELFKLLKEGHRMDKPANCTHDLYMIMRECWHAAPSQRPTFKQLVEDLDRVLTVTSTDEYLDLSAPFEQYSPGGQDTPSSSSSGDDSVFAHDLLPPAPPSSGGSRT
row,SMILES,inhibition [%]
1,Nc1nc(-c2ccccn2)c(-c2ccc3ncccc3n2)s1,5.15
2,Fc1cccc(COc2ccc(Nc3ncnc4cc(-c5ccc[nH]5)sc34)cc2Cl)c1,-1
3,COc1cccc(-n2ncc3c(N/N=C/c4cccc(F)c4)ncnc32)c1,0.54
4,CCn1c(-c2nonc2N)nc2c(C#CC(C)(C)O)nc(OC[C@@H](N)c3ccccc3)cc21,-1.33
5,COc1ccc(-c2coc3ncnc(N)c23)cc1,6.98
6,Cc1cccc(-c2n[nH]cc2-c2ccc3ncccc3n2)n1,1.61
7,Nc1ncnc2occ(-c3ccc(NC(=O)Nc4cc(C(F)(F)F)cc(C(F)(F)F)c4)cc3)c12,10.8
8,[O-][S+]1CCN(Cc2ccc(-c3ccc4ncnc(Nc5ccc(OCc6ccccc6)c(F)c5)c4c3)o2)CC1,3.41
9,Nc1nc(-c2ccc3c(c2)C(=Cc2cc(Br)c(O)c(Br)c2)C(=O)N3)cs1,-0.11
10,CC1=C(C(=O)Nc2ccc3[nH]ncc3c2)C(c2ccc3ccccc3c2)CC(=O)N1 (stereo not drawn),9.54
11,CS(=O)(=O)CCNCc1ccc(-c2ccc3ncnc(Nc4ccc(OCc5ccccc5)c(Cl)c4)c3c2)o1,2.05
12,c1cnn2ncc(-c3ccnc(Nc4ccc5c(c4)OCCO5)n3)c2c1,6.39
13,CN1CCC(C(=O)Nc2n[nH]c3nnc(-c4ccccc4)cc23)CC1,5.57
14,Cn1cc(C=C2C(=O)Nc3cccnc32)c2ccccc21,11.2
15,Cc1nnc(-c2ccc(C)c(-c3ccc(C(=O)Nc4cccc(C#N)c4)cc3)c2)o1,2.6
16,CNC(=O)c1cncc(/C=C/c2c(Cl)cccc2Cl)c1,5.62
17,N#Cc1c(NC(=O)c2cccc3ccccc23)sc2c1CCCC2,5.84

row,SMILES,inhibition [%]
1,CCn1c(-c2nonc2N)nc2cnc(Oc3cccc(NC(=O)c4ccc(OCCN5CCOCC5)cc4)c3)cc21,3.36
2,COc1ccccc1Nc1ncc(-c2ccccc2)o1,6.19
3,COc1ccc(COc2ccc(Cc3cnc(N)nc3N)cc2OC)cc1,2.29
4,CS(=O)(=O)Nc1ccc(N/C=C2\C(=O)Nc3ccccc32)cc1,1.57
5,CC1=C(C(=O)Nc2ccc3[nH]ncc3c2)C(c2ccc(Cl)c(Cl)c2)CC(=O)N1 (stereo not drawn),2.17
6,COc1cc2ncn(-c3cc(O[C@@H](C)c4ccccc4Cl)c(C(N)=O)s3)c2cc1OC,6.87
7,NS(=O)(=O)c1cccc(-c2ccc3c(NC(=O)C4CC4)n[nH]c3c2)c1,-0.12
8,Nc1ncnc2occ(-c3ccc(NC(=O)Nc4cccc(C(F)(F)F)c4)cc3)c12,7.97
9,CS(=O)(=O)CCNCc1ccc(-c2ccc3ncnc(Nc4ccc(OCc5cccc(F)c5)c(C(F)(F)F)c4)c3c2)o1,4.79
10,O=C1Nc2ccc(C(=O)c3ccco3)cc2C1=Cc1cc(Cl)c(O)c(Cl)c1,9.26
11,COc1cc2c(cc1Nc1nc(N3CCc4ccccc43)c3cc[nH]c3n1)N(C(=O)CN(C)C)CC2,3.52
12,CCc1cccc(NC(=O)Nc2ccc(Oc3ccc4nc(NC(=O)OC)[nH]c4c3)cc2)c1,3.09
13,CCN1CCC(CC(=O)Nc2n[nH]c3nc(-c4cccs4)c(Br)cc23)CC1,-1.64
14,Cc1ccc(NC(=O)c2ccnc(N3CCCC3)c2)cc1-c1ccc(C(=O)NCC2CC2)cc1,6.97
15,CCn1c(-c2nonc2N)nc2c(C#CC(C)(C)O)nc(CN3CCCC3)cc21,-2.14
16,COc1cc(C)c(NC(=O)CN(C)C)cc1Nc1nc(Nc2cccc(F)c2C(N)=O)c2cc[nH]c2n1,2.37
